# Only a sample is shown.
# aSyn UTR act: Activators via SNCA 5'UTR binding, MLPCN. AID 1814, 2009. alpha-synuclein 5'UTR reporter, activators screen. activity score, % (tested at 7.5 µM), hits read low. 300,000 compounds, 7.1% hits; in the data active means activity score below about -60%
# * hit, by the source's call.
SMILES,aSyn UTR act
Cc1ccccc1Nc1nnc(SCC(=O)Nc2ccccc2[N+](=O)[O-])s1,-81.3*
COc1ccccc1N1CCN(C2=Nc3cccc4cccc2c34)CC1,-181.4*
COc1cc2c(cc1OC)-c1cc(Nc3ccc(N(C)C)cc3)nc(=O)n1CC2,51.7
COc1ccc(C(=O)Nc2cccc(-c3nnc(-c4ccco4)o3)c2)cc1,-92.6*
CCOC(=O)c1csc(-c2ccc3c(c2)CCO3)n1,-109.5*
CC(C)=CC(=O)Nc1ccc(Cl)cc1,-90.0*
CCCCOc1ccc(C2CCC(C(C)=O)C(C)C2)cc1 (stereo unspecified),-169.3*
COc1cc(CNc2ccc3[nH]c(=O)[nH]c3c2)ccc1OCc1cccc(C)c1,-84.2*
Cc1cc(F)ccc1NC(=O)Nc1ccc2c(c1)OCO2,-71.8*
CCCCOC(=O)Nc1nc2ccc(OC)cc2s1,-102.9*
CC(C)CCNC(=O)c1ccc(-c2ccccc2)cc1,-106.8*
COc1ccc(C(=O)CC(=O)c2ccccc2)cc1,-125.0*
O=C(Cc1cccs1)Nc1nc2c(s1)CCCC2,-97.2*
COc1ccc2c(C)c(C)c(=O)oc2c1OC,-84.5*
Cc1ccc(C(=O)Nc2ccc(N3CCOCC3)nc2)cc1,-71.3*
C/C(=C\C(=O)c1ccc(Br)cc1)Nc1cccc(Cl)c1,-79.8*
CCOc1ccc(/C=C2/Sc3ccc(C(=O)N4CCN(C(=O)c5ccco5)CC4)cc3N(C)C2=O)cc1OC,52.7
CC(c1ccon1)N(C)Cc1cn[nH]c1-c1ccc(-c2ccccc2)cc1 (stereo unspecified),-135.2*
COc1ncccc1-c1nnn(-c2ccc(Cl)c(Cl)c2)n1,-169.0*
O=C(CCc1nc2ccccc2c(=O)[nH]1)Nc1nc(-c2cccs2)cs1,-88.8*
COCc1cc(=O)oc2cc(NC(=O)c3ccc(C(C)(C)C)cc3)ccc12,-110.2*
Cc1cc2nc(SCCN3CCCC3)[nH]c2cc1C,-67.7*
Cc1cc(C(=O)COC(=O)c2ccc(Cl)c(S(N)(=O)=O)c2)c(C)n1C1CC1,-142.8*
O=C(Nc1ccc(-c2noc(-c3cccs3)n2)cc1)c1cccnc1,-93.5*
CCCSc1nc2c(cnn2-c2ccccc2)c(=O)n1N,-83.0*
SMILES,aSyn UTR act
O=C(C[n+]1cc(-c2ccc(F)cc2)n2c1CCC2)c1cccs1,-144.4*
O=C(Nc1ccc(N2CCCC2)cc1)c1cccc(Cl)c1,-137.0*
Fc1ccc(-c2ccc(CNCc3ccccn3)o2)cc1,-91.2*
O=C1Nc2ccccc2S/C1=C/Nc1cccc(Cl)c1,-202.5*
CC(C)CC(=O)Nc1cc2nn(-c3ccccc3)nc2cc1Cl,-134.5*
COc1ccccc1C(=O)Nc1cccc(NC(=O)c2ccccc2OC)n1,-112.3*
COc1ccccc1C1=NOC(CN2C(=O)c3ccccc3S2(=O)=O)C1 (stereo unspecified),-126.6*
CCN(C(=O)CSc1cc(C)c2cccc(C)c2n1)C1CCS(=O)(=O)C1 (stereo unspecified),-79.6*
O=[N+]([O-])c1ccc(N=NNc2ccccc2)cc1,-138.6*
CCCOc1ccc(-c2cn3ccccc3n2)cc1[N+](=O)[O-],-113.8*
O=C(N/N=C/c1ccco1)Nc1ccccc1,-129.9*
COC(=O)c1c(NC(=O)CN2CCOCC2)sc2c1CCC(C)C2 (stereo unspecified),-122.7*
O=C(Nc1ccc2c(c1)CCC2)c1ccc(Br)o1,-157.0*
CCOc1ccc(NCc2nnc(SCC(=O)Nc3cc(C)on3)n2-c2ccccc2OC)cc1,-101.0*
O=C(Nc1nc2ccccc2s1)c1ccccc1[N+](=O)[O-],-152.6*
Cc1cc(CN(C)C(=O)c2cc(COc3ccc(C)c(C)c3)on2)on1,-158.9*
FC(F)(F)c1ccc(NCc2ccccn2)nc1,-166.6*
O=C(Nc1ccc2c(c1)OCO2)c1cnn2cccnc12,-141.5*
CCOc1ccc(-c2cc(C(=O)NN)[nH]n2)cc1,-68.6*
Cc1ccc(C(=O)O/N=C(\N)c2ccccc2)c(Cl)c1,85.1
O=[N+]([O-])c1ccccc1/C=N/N1CCN(Cc2ccccc2)CC1,-100.9*
O=C(NC1=NCCS1)c1ccc(OCC2CCCO2)cc1 (stereo unspecified),-77.0*
Fc1ccccc1/C=N/Nc1ccc(Cl)nn1,-109.7*
COc1ccc(OCC(=O)Nc2cccc(-c3nc4ccccc4[nH]3)c2)cc1,-159.0*
CN1CCN(c2ccc(C(=O)c3ccc(F)cc3)cc2)CC1,-133.0*
SMILES,aSyn UTR act
COCCn1c(-c2ccccc2)cnc1N,-82.7*
N/C(=N\OC(=O)c1cc(Cl)ccc1Cl)c1ccncc1,-229.4*
CCCCC(=O)NC(c1ccccc1)c1ccc2cccnc2c1O (stereo unspecified),67.9
O=C(Cc1ccc(Cl)cc1)Nc1ncc([N+](=O)[O-])s1,-131.1*
O=C(Nc1ccc(Br)cc1Cl)c1cnccn1,-69.8*
NCCOc1ccc(C23CC4CC(CC(C4)C2)C3)cc1,81.0
Cc1ccc(NC(=O)OCCNC(=O)OC(C)C)cc1,-72.8*
CCOC(=O)c1ccc(NC(=S)Nc2cccc(N)n2)cc1,-146.8*
OCCCN=c1cc(-c2ccccc2)oc2ccc(Cl)cc12,-440.1*
OCCN1CCN(CCCN2c3ccccc3Sc3ccc(C(F)(F)F)cc32)CC1,-65.2*
COc1cccc(/C=N/n2cnc3cc(C)c(C)cc32)c1OC,-97.3*
O=C(NC(=S)Nc1ccc(F)cc1)C1CCCCC1,-62.5*
CN1CCN(CC(=O)Nc2ccc(OCc3ccccc3)cc2)CC1,-89.8*
Cc1ccsc1/C=N\NC(=O)c1n[nH]c2c1CCC2,68.6
CN(C)c1nc2ccc(OCCN3CCCCC3)cc2s1,-70.8*
Cc1ccc(N/C=C/c2onc(C)c2[N+](=O)[O-])cc1,-133.6*
COc1cccc(NS(=O)(=O)NC(=O)c2c[nH]c3ccccc23)c1,-63.2*
COc1ccc(CNc2ccc3c(c2)CCC3)cc1Br,-104.7*
COC(=O)Cc1[nH]n(-c2ccccc2)c(=O)c1C(C)=Nc1ccccc1,-70.8*
CNc1nnc(-c2cccc(N(C)C)c2)s1,-94.2*
CCc1c(C)sc(NC(=O)c2cccs2)c1C#N,-157.5*
CC(C)(C)C1CCc2c(sc3c2C(=O)NC(c2ccco2)N3)C1 (stereo unspecified),-185.9*
Cc1nc2ccccc2c(=O)n1/N=C/c1ccccc1Cl,-90.5*
COc1ccccc1-c1cc(C(=O)NCCc2ccccc2)no1,-114.3*
c1cncc(-c2nc(NCCCn3ccnc3)c3ccccc3n2)c1,-66.4*
SMILES,aSyn UTR act
Cc1ccc(-c2csc(NC(=O)CSc3nc(C)cs3)n2)cc1,-159.9*
CN=Cc1cc(-c2ccccc2)sc1O,-99.8*
NC(=S)N=Nc1ccc(NN=C(N)N)cc1,68.4
O=C(CC1CCCCC1)Nc1nc2ccccc2s1,-129.8*
CCOC(=O)C1=C(c2ccccc2)O/C(=C(/C#N)C(F)(F)F)S1,-63.5*
CC(=C\c1ccccc1)/C=C1/SC(=S)N(CCCC(=O)O)C1=O,66.6
FC(F)Oc1ccc(NC(=S)N2CCc3ccccc32)cc1,-132.5*
COc1nc(-c2ccccc2)ccc1-c1noc(-c2ccccc2F)n1,-108.8*
C[C@H]1COC2=C1C(=O)C(=O)c1c2ccc2c1CCCC2(C)C,101.6
N#Cc1nc(-c2cccs2)oc1NCCc1ccccc1,-111.3*
COc1ccc2c(c1)CC/C2=N\OC(=O)c1ccccc1C,-136.4*
Cc1nonc1NC(=O)CSc1nc2c(C)cccc2cc1C#N,-98.5*
COc1cc(CNC(=O)C2CC2)ccc1OCc1ccccc1,-96.8*

# Source: PubChem (Broad Institute)
